Records with an inconclusive call do not appear. The source made the active and inactive calls. Calls come from the whole dose curve; as a rule, active = well fitted cell-killing curve with a large enough effect; inconclusive = small, poorly fitted or top-dose-only effect, or effect the other way; inactive = no such curve, though single readings can be large or run the other way.
Test: Quantitative High-Throughput drug screen in 47 multiple myeloma cell lines against the NCATS MIPE library collection: ARD_JJKsccE7 cell viability assay (AID 1918929)
Conditions: ARD myeloma cell line viability, CellTiter-Glo, 48 h; series mostly up to 45.8 µM; viability: at the top concentration
In short: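 Relative luminescence from CellTiter-Glo served as the viability signal, referenced to DMSO-treated (100%) and cell-free medium (0%) controls. Treatment lasted 48 hours at 37C with 500 cells per well.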
Potency is the fitted concentration of half-maximal effect.

Row | Structure (SMILES) | viability | Potency
1 | COc1cc(C=CC(=O)O)ccc1O | 96% (inactive) | –
2 | CC(C)(F)C[C@H](N[C@@H](c1ccc(-c2ccc(S(C)(=O)=O)cc2)cc1)C(F)(F)F)C(=O)NC1(C#N)CC1 | 104% (inactive) | –
3 | C=C1[C@H](n2cnc3c(=O)[nH]c(N)nc32)C[C@H](O)[C@H]1CO | – | 9.35 µM (active)
4 | FC(F)(F)c1ccc(C=Cc2nc(COc3ccc(CCCCn4ccnn4)cc3)co2)cc1 | – | 0.001 µM (active)
5 | Cc1nc(NC(=O)N2CCC[C@@H]2C(N)=O)sc1-c1csc(C(C)(C)C)n1 | – | 0.372 µM (active)
6 | CC(=O)N1CCN(c2ccc(OCc3nn(C)c(C)c3-c3cccc4c(CCCOc5cc(C)c(Cl)c(C)c5)c(C(=O)O)n(Cc5cccnc5)c34)cc2)CC1 | – | 20.9 µM (active)
7 | CCC(=O)NCC[C@@H]1CCc2ccc3c(c21)CCO3 | 130% (inactive) | –
8 | Oc1cc(O)cc(C=Cc2ccc(O)c(O)c2)c1 | – | 9.35 µM (active)
9 | CC(C)n1c(C=C[C@H](O)C[C@H](O)CC(=O)O)c(-c2ccc(F)cc2)c2ccccc21 | – | 9.35 µM (active)
10 | Cc1ccc(NC(=O)Nc2cc(C(F)(F)F)ccc2F)cc1Nc1ccc2c(c1)NC(=O)C2=Cc1ccc[nH]1 | – | 3.32 µM (active)
11 | CO[C@H]1C=CO[C@@]2(C)Oc3c(C)c(O)c4c(O)c(c(C=NN5CCN(C)CC5)c(O)c4c3C2=O)NC(=O)C(C)=CC=C[C@H](C)[C@H](O)[C@@H](C)[C@@H](O)[C@@H](C)[C@H](OC(C)=O)[C@H]1C | 136% [at 15.3 µM] (inactive) | –
12 | C[C@@H]1CC=CC=CC=CC=C[C@@H](O[C@@H]2O[C@H](C)[C@@H](O)[C@H](N)[C@H]2O)C[C@@H]2O[C@](O)(C[C@@H](O)C[C@@H]3O[C@@H]3C=CC(=O)O1)C[C@H](O)[C@@H]2C(=O)O | 145% (inactive) | –
13 | NC[C@H]1O[C@H](O[C@@H]2[C@@H](O)[C@@H](O[C@H]3O[C@H](CO)[C@@H](O)[C@H](N)[C@@H]3O)[C@H](N)C[C@@H]2N)[C@H](O)[C@@H](O)[C@H]1O | 111% (inactive) | –
14 | COc1nccc(-c2c(-c3ccc(F)cc3)ncn2C2CCC(O)CC2)n1 (centres undefined) | – | 0.0083 µM (active)
15 | CC1(COc2ccc3c(c2)ncn3-c2ccc3cccc(N4CCC(N)CC4)c3n2)COC1 | – | 5.9 µM (active)
16 | NCc1c[nH]c(=S)n1[C@H]1CCc2c(F)cc(F)cc2C1 | – | 26.4 µM (active)

Test: Quantitative High-Throughput drug screen in 47 multiple myeloma cell lines against the NCATS MIPE library collection: Karpas620_DSMZ cell viability assay (AID 1918959); note: nearly all actives have a fitted effect of over 30% in size
Conditions: Karpas620 myeloma viability, CellTiter-Glo ATP luminescence, 48 h; series mostly up to 45.8 µM; viability (% of DMSO): at the top concentration
In short: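 We plated 500 myeloma cells per well, pinned in MIPE 4.0 compounds, and incubated for 48 hours at 37C. ATP was then quantified with CellTiter-Glo, with DMSO and media-only wells defining 100% and 0%.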

Row | Structure (SMILES) | Potency | viability (% of DMSO)
17 | Cc1cc(CS(=O)(=O)c2ccccc2)cc(OCc2ccc(CN3CCC[C@H]3CO)cc2)c1 | 14.8 µM (active) | –
18 | Cc1cccc(Nc2nc(N[C@@H]3CCCC[C@H]3N)ncc2C(N)=O)c1 | 26.4 µM (active) | –
19 | CC(C)(F)C[C@H](N[C@@H](c1ccc(-c2ccc(S(C)(=O)=O)cc2)cc1)C(F)(F)F)C(=O)NC1(C#N)CC1 | – | 107% (inactive)
20 | C[C@]12CC[C@@H]3c4ccc(O)cc4CC[C@H]3[C@H]1[C@@H](O)[C@@H](O)[C@H]2O | – | 91.5% (inactive)
21 | CC[C@H](C)n1cc(C)c2c(C(=O)NCc3c(C)cc(C)[nH]c3=O)cc(-c3ccc(N4CCNCC4)nc3)cc21 | – | 119% (inactive)
22 | O=C1Nc2ccc(I)cc2C1=Cc1cc(Br)c(O)c(Br)c1 | 14.8 µM (active) | –
23 | CC(=O)N1CCN(c2ccc(OCc3nn(C)c(C)c3-c3cccc4c(CCCOc5cc(C)c(Cl)c(C)c5)c(C(=O)O)n(Cc5cccnc5)c34)cc2)CC1 | 26.4 µM (active) | –
24 | CN1CC(=O)NC1=NC(=O)Nc1cccc(Cl)c1 | 5.26 µM (active) | –
25 | CCC(=O)NCC[C@@H]1CCc2ccc3c(c21)CCO3 | – | 125% (inactive)
26 | Oc1cc(O)cc(C=Cc2ccc(O)c(O)c2)c1 | 5.26 µM (active) | –
27 | CCC[C@@H](NC(=O)[C@@H]1[C@H]2CCC[C@@H]2CN1C(=O)[C@@H](NC(=O)[C@@H](NC(=O)c1cnccn1)C1CCCCC1)C(C)(C)C)C(=O)C(=O)NC1CC1 | 18.7 µM (active) | –
28 | O=C(NC[C@H](O)CO)c1ccncc1Nc1ccc(I)cc1F | 0.0296 µM (active) | –
29 | Cc1ccc(NC(=O)Nc2cc(C(F)(F)F)ccc2F)cc1Nc1ccc2c(c1)NC(=O)C2=Cc1ccc[nH]1 | 5.26 µM (active) | –
30 | CN1[C@H]2CC[C@H]1CC(OC(=O)c1c[nH]c3ccccc13)C2 (some centres undefined) | – | 89.8% (inactive)
31 | CO[C@H]1C=CO[C@@]2(C)Oc3c(C)c(O)c4c(O)c(c(C=NN5CCN(C)CC5)c(O)c4c3C2=O)NC(=O)C(C)=CC=C[C@H](C)[C@H](O)[C@@H](C)[C@@H](O)[C@@H](C)[C@H](OC(C)=O)[C@H]1C | – | 95.7% [at 15.3 µM] (inactive)
32 | CCC(=C(CC)c1ccc(O)cc1)c1ccc(O)cc1 | 16.6 µM (active) | –
33 | Cc1c(-c2cccc3c(CCCOc4cccc5ccccc45)c(C(=O)O)n(Cc4cccnc4)c23)c(COc2ccc(N3CCN([S+](=O)([O-])N(C)C)CC3)cc2)nn1C | – | 100% (inactive)
34 | COc1ccnc(CS(=O)c2nc3ccc(OC(F)F)cc3[nH]2)c1OC (centres undefined) | 29.6 µM (active) | –
35 | C[C@@H]1CC=CC=CC=CC=C[C@@H](O[C@@H]2O[C@H](C)[C@@H](O)[C@H](N)[C@H]2O)C[C@@H]2O[C@](O)(C[C@@H](O)C[C@@H]3O[C@@H]3C=CC(=O)O1)C[C@H](O)[C@@H]2C(=O)O | – | 124% (inactive)
36 | CC(C)c1c(C(=O)Nc2ccccc2)c(-c2ccccc2)c(-c2ccc(F)cc2)n1CC[C@H](O)C[C@@H](O)CC(=O)O | – | 86.9% (inactive)
37 | O=C(O)Cc1cccc(OCCCN(Cc2cccc(C(F)(F)F)c2Cl)CC(c2ccccc2)c2ccccc2)c1 | – | 112% (inactive)
38 | NC[C@H]1O[C@H](O[C@@H]2[C@@H](O)[C@@H](O[C@H]3O[C@H](CO)[C@@H](O)[C@H](N)[C@@H]3O)[C@H](N)C[C@@H]2N)[C@H](O)[C@@H](O)[C@H]1O | – | 110% (inactive)
39 | COc1nccc(-c2c(-c3ccc(F)cc3)ncn2C2CCC(O)CC2)n1 (centres undefined) | – | 118% (inactive)
